High-throughput results as filed in PubChem BioAssay.
Compounds with a hit are over-represented: about 1.4% of the library has one in this group of screens.
EBV gp42 block – Epstein-Barr virus gp42 inhibitors, primary screen, biochemical, uHTS, fluorescence polarization | Glycoprotein 42 (Epstein-Barr virus (strain AG876)), Q1HVG2 | Fluorescence polarization binding assay, mP read-out | inhibition, % (tested at 21.74 µM) | 220,000 compounds, 0.42% hits; in the data active = inhibition above about 50%
MEX-5 binding – MEX-5 zinc finger RNA-binding disruptors – biochemical, C. elegans, fluorescence polarization, MLPCN library, primary screen; AID 1832, 2009; activity score (negative = inhibition of binding), % at 10 µM; MEX-5/FITC-TCR2 RNA binding; active compounds read low; 300,000 compounds, 0.38% hits; Zinc finger protein mex-5 (Caenorhabditis elegans), Q9XUB2;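 active = inhibition past about -25% in most replicates, and total fluorescence under double the plate's negative control median, limit read from the data; inconclusive = replicates evenly split on the limit, or fluorescence at least double controls; inactive = too little inhibition in most replicates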;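 note: 0% = DMSO and -100% = 5 µM competing unlabeled TCR2 RNA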
E coli Lon inh – inhibitors of E. coli Lon protease, primary screen, biochemical, fluorescence polarization; AID 602123, 2011; inhibition, % at 7.94 µM; purified E. coli Lon protease; 360,000 compounds, 0.42% hits; P0A9M0; in the data active = inhibition above about 13%, passing the limit was not always enough;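 note: 0% = enzyme with probe and DMSO and 100% = no enzyme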
MCL1-BIM inh – inhibitors of MCL1 binding to BIM-BH3, primary screen, biochemical, fluorescence polarization | Induced myeloid leukemia cell differentiation protein Mcl-1 (Homo sapiens), Q07820 | GST-MCL1 / FITC-Bim-BH3 fluorescence polarization | inhibition, % at 10.9 µM | 320,000 compounds, 0.68% hits;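 active = inhibition above the mean inhibition of all tested compounds plus 3 SD, set per campaign, cut at about 40% in these data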;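 note: 0% = DMSO wells and 100% = unlabeled Bim-BH3 peptide control; higher means more loss of mP so more displacement of Bim peptide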
Target sequence (Q07820 whole entry, looked up): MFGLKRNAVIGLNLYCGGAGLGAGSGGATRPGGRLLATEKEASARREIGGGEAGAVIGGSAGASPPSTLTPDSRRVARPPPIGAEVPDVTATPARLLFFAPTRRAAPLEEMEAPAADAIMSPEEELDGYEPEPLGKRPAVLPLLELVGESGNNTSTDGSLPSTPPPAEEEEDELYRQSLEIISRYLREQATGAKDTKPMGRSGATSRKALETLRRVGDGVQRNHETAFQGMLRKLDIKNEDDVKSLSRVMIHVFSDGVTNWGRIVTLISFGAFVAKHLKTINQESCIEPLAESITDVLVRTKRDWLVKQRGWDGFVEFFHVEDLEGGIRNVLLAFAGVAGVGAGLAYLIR
GLD-1 TGE inh – GLD-1/TGE RNA complex disruptors, primary screen, biochemical, fluorescence polarization; Female germline-specific tumor suppressor gld-1 (Caenorhabditis elegans), Q17339; purified GLD-1 + fluorescein TGE RNA; inhibition, % at 5.96 µM; 320,000 compounds, 0.44% hits; AID 2280, 2010;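 active = percent inhibition above a per-plate cutoff, the plate mean of test compounds plus 3 SD, cut at about 30% in these data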;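 note: 0% = DMSO wells with GLD-1 and probe and 100% = wells lacking GLD-1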
BCLXL inh – inhibitors of human Bcl-xL, primary screen, biochemical, fluorescence polarization, HTS | Bcl-2-like protein 1 (Homo sapiens), Q07817 | GST-Bcl-xL / FITC-Bim BH3 peptide fluorescence polarization | inhibition, % at 10.9 µM | 320,000 compounds, 0.7% hits | AID 2129, 2009;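 active = inhibition above the mean of all tested compounds plus 3 SD, cutoff set per campaign, cut at about 30% in these data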;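 note: 0% = DMSO wells and 100% = unlabeled Bim-BH3 peptide competitor; inhibitors lower millipolarization by displacing the labeled peptide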
* hit, by the source's call; ? = inconclusive; / = no result given.

SMILES	EBV gp42 block	MEX-5 binding	E coli Lon inh	MCL1-BIM inh	GLD-1 TGE inh	BCLXL inh
C=CCn1c(O)c(N=NC(=O)CNC(=O)/C=C/c2ccco2)c2ccccc21	62*	-1	-10	29	0	10
O=C1Nc2cc(Cl)cnc2N2CCCC12 (centres undefined)	72*	-37*	9	43*	10	36*
O=C(NC[C@@H]1CCCO1)c1cccc2c1C(=O)c1ccc(N3CCOCC3)cc1S2(=O)=O	/	/	-37	/	3	/
COc1cc(C)c(CNc2ccc(OC)c(OC)c2)cc1C	14	-8	/	31	4	36*
CCC1c2ccc(C)n2CCN1C(=O)Nc1ccc(F)cc1 (centres undefined)	-1	-1	7	42*	24	45*
CCCCn1c(N)c(N(CC(C)C)C(=O)CCCc2cccs2)c(=O)[nH]c1=O	/	1	2	1	3	-2
O=C(O)CCN1C(=O)/C(=C\c2ccc(OCc3ccccc3)c(OCc3ccccc3)c2)SC1=S	/	-19	5	4	6	3
COc1ccc(CNC(=O)CN(C(=O)CCC(=O)Nc2nccs2)c2cccc(C)c2)cc1	/	0	0	-4	-6	-4
O=C(O)CCCN1C(=O)/C(=C\c2ccc(-c3nc4ccccc4s3)o2)SC1=S	13	-56*	-5	23	-7	16
CCOc1cc2c(cc1/C=C(/C#N)c1ccc(C(=O)O)cc1)OCO2	-14	-32*	4	12	-4	6
CN(C)c1ccc(/C=C(\Cl)c2nc3ccccc3s2)cc1	-19	/	-94	-32	-11	-7
COc1cc(C(=O)NC(=S)NNC(=O)c2cnccn2)cc(OC)c1OC	1	-47*	3	15	5	6
NS(=O)(=O)c1ccc(NCCCn2ccnc2)c([N+](=O)[O-])c1	/	-9	-10	3	-1	7
N#Cc1cc(C(=O)c2ccccc2O)cn(-c2nccs2)c1=O	51*	?	-249	15	54*	32*
COc1ccc(-c2c(C)c3ccc(O)cc3oc2=O)cc1OC	/	-1	-5	-1	-9	1
C/C(N)=C(/C#N)C(=O)CSc1nnc(Nc2ccccc2)s1	124*	-1	-5	-7	-4	-10
CNC(=O)CN1C(=O)NC2(CCc3ccccc32)C1=O (centres undefined)	-23	1	3	-1	1	-3
COc1cc2[nH]c(=O)n(C3CCCCC3)c(=O)c2cc1OC	-3	1	7	-4	8	-4
COC(=O)C1=NN(C(=O)c2ccc(C)cc2)C(O)(c2ccc(Cl)cc2)C1 (centres undefined)	-14	-40*	/	-6	-7	1
COc1ccc(C(=O)CC(Sc2ccccc2N)c2ccc(OC)cc2)cc1 (centres undefined)	/	/	-7	/	/	/
COCCCN1C(=O)c2ccc(C(=O)NCCc3ccccc3)cc2C1=O	/	-2	-2	4	5	5
COc1ccc2nc(SCC(C)=O)c(C#N)cc2c1	-10	?	-7	18	-8	32*
Cc1cc(C)c[n+](C2=C([O-])c3ccccc3C(=O)/C2=N\S(=O)(=O)c2cccs2)c1	-4	2	0	10	6	4
O=C(CSCc1ccco1)N1CCc2ccccc21	/	-2	2	-2	4	-1
O=[N+]([O-])c1ccc(-c2cn(-c3ccc(Cl)cc3)c(=S)[nH]2)cc1	54*	2	-4	-3	-1	3
CCN(CC)c1ccc(/C=C/c2cc(-c3ccccc3)c3ccccc3n2)cc1	68*	3	-333	31	-141	30*
O=S(=O)(O)c1cc(Cl)cc(N=Nc2ccc(O)cc2O)c1O	/	/	122	/	/	/
